The results in this text go back to PubChem BioAssay (Tox21).

Records with an inconclusive call do not appear. Where a call stands in place of a potency, no number is given. Values without a mark were called inactive. Activity calls are given as the source filed them. Calls come from the whole dose curve; as a rule, active = well fitted cell-killing curve with a large enough effect in the repeat runs; inconclusive = weak or mixed curves, or effect the other way; inactive = flat fitted curve, though single readings scatter.
Potency is the fitted concentration of half-maximal effect.

A short description of this assay: qHTS assay to identify small molecule agonists of the sonic hedgehog signaling (Shh) pathway - cell viability counter screen (AID 1259366). Note: nearly all actives have a fitted effect of over 50% in size. Particulars: NIH/3T3 Gli1-Luc viability, CellTiter-Fluor, 24 h; series mostly up to 92.4 µM. The source says: National Center for Advancing Translational Sciences [NCATS]
NIH Chemical Genomics Center [NCGC]
U.S. Environmental Protection Agency [EPA]
National Institutes of Environmental Health Sciences [NIEHS]
National Toxicology Program [NTP]
U.S. Food and Drug Administration [FDA]
The sonic hedgehog (Shh) pathway is essential for normal embryonic development. Dysregulation of the Shh pathway can cause severe developmental defects in organs. Therefore chemicals that interfere with the pathway are potential developmental toxicants. A cell line designated 3T3Gli1-Luc (DMB/OARSA/CFSAN/FDA, Laurel, MD), a NIH/3T3 derived clone containing stably integrated Gli1-Luc reporter is used to detect chemical interference of the Shh pathway, by changes in the expression of the firefly Luc gene under the control of the Gli1 transcriptional response element. This cell line was used to screen Tox21 libraries for identifying and prioritizing the potential developmental toxicants that interfere Shh pathway. The cytotoxicity of the compounds was tested in parallel by measuring the cell viability using CellTiter-Fluor assay system (Promega, Madison, WI) in the same wells.
Tox21 Assay Protocol Summary:
3T3 Gli1-Luc cells were dispensed at 2,000 per well in 5uL of culture medium into white solid bottom 1536-well plates (Greiner Bio-One, Monroe, NC) using a Multidrop Combi (Thermo Scientific, Waltham, MA) dispenser. The assay plates were incubated at 37 C and 5% CO2 for 4hr, and then 23nL of compounds dissolved in DMSO and positive control were transferred using a Pintool station (Wako, San Diego, CA). The assay plates were incubated at 37C and 5% CO2 for 24hr. For viability read, after 23hr of compound treatment, 1uL of CellTiter-Fluor reagent (Promega Corporation, Madison, WI) was added to each well of the assay plates using Flying Reagent Dispenser (FRD, Aurora Discovery, San Diego, CA) and incubated the assay plates at 37C for 1hr. The fluorescence signal was quantified using a ViewLux plate reader (Perkin Elmer, Shelton, CT).
On to `OC1OC[C@@H](O)[C@H](O)[C@H]1O` (stereo not given in full), for which the Potency entry is “inactive”. Still for that read-out and setting: as for `NCCNC(=O)c1ccc(Cl)cn1`, the entry is “inactive”; as for `NC(=O)c1c(Cl)cccc1Cl`, “inactive”; as for `O=C(O)/C=C/c1ccc(/C=C/C(=O)O)cc1`, “inactive”. Same read-out and setting: as for `C[C@H](O)C(=O)Nc1c(I)c(C(=O)NC(CO)CO)c(I)c(C(=O)NC(CO)CO)c1I`, the entry is “inactive”; as for `CC(C)(C)N(CCO)CCO`, “inactive”. In the case of `C=C(C)C(=O)OCCCCCCCCCCCCCCCCCC`, the viability change, negative = cytotoxic was -3.3% [at 19 µM]. With `c1ccc(SCCSc2ccccc2)cc1`, the Potency entry is “inactive”.

In the case of `CCCCCCC(=O)OCC`, the Potency entry is “inactive”. Same read-out and setting: as for `CCc1cc(S(=O)(=O)O)c2cc(C(C)C)cccc1-2`, the entry is “inactive”; as for `CCC(C)OC(=O)N1CCCCC1CCO` (stereo not given), “inactive”; as for `COCCOC(=O)CC#N`, “inactive”. The same measure, in the same setting: as for `CC(C)COC(=O)C(C)C`, the entry is “inactive”; as for `Nc1ccc2cc(S(=O)(=O)O)ccc2c1`, “inactive”. Consider `COc1ccc(COC=O)cc1`, for which the Potency entry was “inactive”.

For the molecule `CNc1ncnc2nc[nH]c12`, the Potency entry was “inactive”. Turning to `CO`, the Potency entry is “inactive”. Same read-out and setting: as for `O=C(O)Cc1cc(I)c(Oc2cc(I)c(O)c(I)c2)c(I)c1`, the entry is “inactive”. Same read-out and setting: as for `CC(C)(O)c1ccccc1`, the entry is “inactive”; as for `CC(C)(O)Cc1ccccc1`, “inactive”. Still for that read-out and setting: as for `C1COCCO1`, the entry is “inactive”; as for `CC(C)c1cccc(O)c1`, “inactive”. Regarding `CCCCCCOC(=O)c1ccccc1O`, the Potency result is “inactive”. Still for that read-out and setting: as for `CCCCCCCCCCCCCCC`, the entry is “inactive”; as for `COc1ccc(N=[N+]([O-])c2ccc(OC)cc2)cc1`, “inactive”; as for `CCCCCCCCC=O`, “inactive”.

Take `C=C(C)C(=O)NCCCN(C)C`: the Potency result is “inactive”. On the same count and under the same terms, as for `CC(C)c1cccc(C(C)C)c1N`, the entry is “inactive”; as for `CCCCc1ccc(N)cc1`, “inactive”; as for `CCO[Si](C)(OCC)OCC`, “inactive”. Still for that read-out and setting: as for `COc1cccc(Br)c1`, the entry is “inactive”; as for `C=C(C)C1CC=C(C)C(O)C1` (stereo not given), “inactive”; as for `O=Cc1ccccc1[N+](=O)[O-]`, “inactive”.

As to `Nc1ccn(C2CO[C@H](CO)O2)c(=O)n1` (stereo not given in full), the Potency entry was “inactive”.

Turning to `CN(C)C(=O)C(CCN1CCC(O)(c2ccc(Cl)cc2)CC1)(c1ccccc1)c1ccccc1`, the Potency is 16.8 µM (active). The same measure, in the same setting: as for `CC1CCN(CCCC(=O)c2ccc(F)cc2)CC1`, the entry is “inactive”. The same measure, in the same setting: as for `C=CCn1c(=O)n([C@@H]2O[C@H](CO)[C@@H](O)[C@H]2O)c2nc(N)[nH]c(=O)c21`, the entry is “inactive”. On the same count and under the same terms, as for `Oc1ccc2c(c1)OC[C@@H](N1CCC(O)(c3ccc(F)cc3)CC1)[C@H]2O`, the entry is “inactive”. On to `NS(=O)(=O)c1cc(C2(O)NC(=O)c3ccccc32)ccc1Cl` (stereo not given), for which the Potency entry is “inactive”. Consider `Nc1[nH]c(=O)ncc1F`, for which the Potency result is “inactive”.
